What is called AC50 is the concentration at which the activity in the assay is half-maximal.

Active and inactive are the calls of the source. How the source made its calls: active means hit-call score of the fitted dose curve at least 0.9, where 1 is the maximum; inactive means score below 0.9.

Read-out in the assay: Cyclin D1 (CCND1), CCND1 (gene 595)
Nature of the assay: LTEA_HepaRG_CCND1: Life Technologies and Expression Analysis (LTEA) Assay for Cyclin D1 (CCND1) using HepaRG (AID 2283451).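 On AC50: TaqMan qRT-PCR transcript level normalised to ACTB GAPDH and POLR2A housekeeping genes.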 Particulars: mRNA level, 48 h; actives raise or lower the signal. The method, then:
LTEA_HepaRG is a cell based, multiplexed-readout assay that uses HepaRG, a human liver cell line, with measurements taken at 48 hours after chemical dosing on a 96-well plate.LTEA_HepaRG_CCND1 is one of 102 assay component(s) measured in the LTEA HepaRG cell culture assay. It is a marker of Cell proliferation, survival, death.Data from the assay component LTEA_HepaRG_CCND1 was analyzed into 1 endpoint. This assay endpoint, LTEA_HepaRG_CCND1, was analyzed with bidirectional fitting relative to DMSO as the negative control and baseline of activity. Using a type of inducible reporter, measures of mRNA induction for gain or loss-of-signal activity can be used to understand regulation of transcription factor activity. To generalize the intended target to other relatable targets, this assay endpoint is annotated to the cell cycle intended target family, where the subfamily is Cell proliferation, survival, death.
A total of 1060 chemcials from the ToxCast library were tested in eight-point concentration-response experiments. Cell culture and cytotoxicity assays were conducted at Thermo Fisher Scientific's Custom Services facility (Madison, WI). A single lot of human HepaRG cells (Thermo Fisher Scientific, Frederick, MD) was used for the cell culture experiments. 96-well format collagen type I coated plates of human HepaRG cells were prepared using established methods. Briefly, cryopreserved HepaRG cells were thawed, plated at a density of approximately 100,000 cells/well in HepaRG Thaw, Plate, and General Purpose media (HPRG770, Thermo Fisher Scientific), and incubated for 48 hours. 0.5% DMSO was selected as vehicle control to balance the requisite need of DMSO in HepaRG cultures to maintain differentiation (for example, baseline metabolism, proportions of hepatocytes vs. cholangiocytes), while enabling further hepatic receptor pathway activation (for example, PXR and CAR) in response to chemical exposure. 48 hours after plating, the culture medium was replaced with HepaRG Serum-Free Incudtion Media. Cells were exposed to each test chemical in duplicate and maintained in CO2 incubators for another 48 hours. Chemical plates were thawed to room temperature and 200x concentrations of treatment groups were prepared. 8-point conentration-reponse curves were made with the highest exposure at 100 uM, followed by half-log dilutions, all in 0.5% DMSO. Each test plate contained variouse controls, induction positive controls (1mM phenobarbital), cytotoxicity positive controls ([…] aflatoxin B1), vehicle controls (0.5% DMSO), and total lysis controls (0.5% DMSO). Cell morphology images were taken using an Essen IncuCyte FLR automated microscope, with six 96-well plates imaged in about 24 minutes. Images were captured and exported and JPEG files. Spent culture media was transfered to black-well plates for the LDH assay, and remaining media was sorted at -80 C for later use. Cells were treated with RLT buffer and frozen until shipped for gene expression analysis. Total RNA was isolated from the cell suspension in 75 uL of Buffer RLT (Qiagen, Germantown, MD 20874) by Quintiles/Expression Analysis (Durham, NC) using a custom isolation procedure. Total RNA from each plate well was transferred to a preamplification plate. Fluidigm's 96.96 Dynamic ArrayTM (Fluidigm, Amsterdam, the Netherlands) technology was used for gene expression analyses by quantitative reverse transcription polymerase chain reaction (qRT-PCR, performed by Quintiles/Expression Analysis, Durham, NC)89. Standard TaqManTM Assays (Applied Biosystems/ThermoFisher Scientific, Foster City, CA) were used to assess the expression of 93 genes selected based on their selectivity and sensitivity to important hepatic receptors known to be modulated by environmental chemicals; importance in human hepatocyte functionality; and hepatotoxicity. […]
Consider `CC(C)=CCC/C(C)=C\CO`, for which the compound was called inactive.

In the case of `O=C(CCCCCCCCc1cccnc1)N1CCC(C=C(c2ccccc2)c2ccccc2)CC1`, the result was inactive.

For the compound `O=C(OC[C@H]1O[C@@H](OC(=O)c2cc(O)c(O)c(OC(=O)c3cc(O)c(O)c(O)c3)c2)[C@H](OC(=O)c2cc(O)c(O)c(OC(=O)c3cc(O)c(O)c(O)c3)c2)[C@@H](OC(=O)c2cc(O)c(O)c(OC(=O)c3cc(O)c(O)c(O)c3)c2)[C@@H]1OC(=O)c1cc(O)c(O)c(OC(=O)c2cc(O)c(O)c(O)c2)c1)c1cc(O)c(O)c(OC(=O)c2cc(O)c(O)c(O)c2)c1`, the compound was classed as inactive.

Turning to `Cc1c(-c2cccnc2)c2ccccc2n1CCCCC(=O)O`, the outcome was inactive.

Regarding `CC(C)=CCCC(C)CCO` (stereo not given), the compound was called inactive.

For `Nc1cccc(N)c1`, the result was inactive.

For the compound `CCC(C)(C)C(=O)O[C@H]1C[C@@H](C)C=C2C=C[C@H](C)[C@H](CC[C@@H]3C[C@@H](O)CC(=O)O3)[C@H]21`, the outcome was inactive.

As to `CC(C)(O)c1coc(S(=O)(=O)NC(=O)Nc2c3c(cc4c2CCC4)CCC3)c1`, the compound was called inactive.

For `C1=CCCC=CCCC=CCC1`, the outcome was inactive.

For the compound `COc1ccc(-n2nc(C(F)F)cc2-c2ccc(S(C)=O)cc2)cc1` (stereo not given), the compound was called inactive.

For `Cn1c(=O)cc(Oc2ccc(F)cc2F)c2cnc(NCC(C)(C)O)nc21`, the AC50 is 17 µM (active).

Regarding `O=P(OC(CCl)CCl)(OC(CCl)CCl)OC(CCl)CCl`, the compound was classed as inactive.

As to `O=C(O)c1cc(N=Nc2ccc(S(=O)(=O)Nc3ccccn3)cc2)ccc1O`, the result was inactive.

Consider `CCCCC(CC)COC(=O)CCCCCCCCC(=O)OCC(CC)CCCC` (stereo not given), for which the compound was classed as inactive.

As for `Cn1cnc([N+](=O)[O-])c1Sc1ncnc2nc[nH]c12`, the compound was called inactive.

For the compound `O=C1CCC(N2C(=O)c3ccccc3C2=O)C(=O)N1` (stereo not given), the compound was called inactive.

Take `Nc1nc2ncc(CNc3ccc(C(=O)N[C@@H](CCC(=O)O)C(=O)O)cc3)nc2c(=O)[nH]1`: the result was inactive.

As for `COC(=O)c1c(Cl)c(Cl)c(C(=O)OC)c(Cl)c1Cl`, the outcome was inactive.

For the compound `Cn1c(=O)c2c(ncn2C)n(C)c1=O`, the result was inactive.

In the case of `CNCc1ccc(NC(=O)c2c[nH]c3c2C(=O)CCC3)cc1`, the compound was classed as inactive.

As for `CC(C)CC(C)(O)C#CC(C)(O)CC(C)C` (stereo not given), the compound was classed as inactive.

Consider `CC(C)=CCC/C(C)=C/CO`, for which the call was inactive.

For the compound `O=c1[nH]c2ccc(S(=O)CCN3CCC(Cc4ccc(F)cc4)CC3)cc2o1` (stereo not given), the compound was called inactive.

Take `COC(=O)CC(=O)OC`: the result was inactive.

Consider `CCN(C(=O)c1cc(C)cc(OC[C@H](C)Nc2ccncc2)c1)C(C)C`, for which the compound was classed as inactive.

In the case of `CCCCC(CC)COC(=O)c1ccc(C(=O)OCC(CC)CCCC)cc1` (stereo not given), the call was inactive.

Turning to `O=c1n(CC2CO2)c(=O)n(CC2CO2)c(=O)n1CC1CO1` (stereo not given), the outcome was inactive.

Consider `CCCCCCCCO`, for which the outcome was inactive.

For `CC(=O)OCCC(C)C`, the result was inactive.

For `C=CC(=C)CCC=C(C)C`, the compound was called inactive.

In the case of `CC[C@H]1OC(=O)[C@H](C)[C@@H](O[C@H]2C[C@@](C)(OC)[C@@H](O)[C@H](C)O2)[C@H](C)[C@@H](O[C@@H]2O[C@H](C)C[C@H](N(C)C)[C@H]2O)[C@](C)(O)C[C@@H](C)C(=O)[C@H](C)[C@@H](O)[C@]1(C)O`, the compound was classed as inactive.

On to `CC(=O)c1ccc2c(c1)[C@H](NC(=O)c1ccc(F)cc1)[C@@H](O)C(C)(C)O2`, for which the result was inactive.

Take `Nc1ccc(Nc2ccccc2)cc1`: the compound was classed as inactive.

On to `CC1(C)C(=O)N(Br)C(=O)N1Br`, for which the compound was called inactive.

Regarding `NC(=O)NO`, the result was inactive.

Regarding `O=C(O)CCN(C1(C(=O)NO)CCCC1)S(=O)(=O)c1ccc(Oc2ccc(F)cc2)cc1`, the call was inactive.

Consider `Cc1[nH]cnc1C[C@H]1CCc2c(C)c3ccccc3n2C1=O`, for which the AC50 was 79.7 µM (active).

Consider `Oc1ccc2c(c1)-c1ccccc1C2`, for which the call was inactive.

With `Cc1ccc(S(=O)(=O)O)cc1C`, the outcome was inactive.

`CCc1cc(SCc2sc(-c3ccc(C(F)(F)F)cc3)nc2CN2CCN(c3ccc(OC)cc3)CC2)ccc1OCC(=O)O`: the AC50 was 93.4 µM (active).

The values above are taken from PubChem BioAssay (EPA / NIEHS).
